# Experimental data reported in PubChem BioAssay (NCATS).
# Results filed as inconclusive are left out. Entries that show only a call come without a potency. The source made the active and inactive calls. Calls follow the shape of the dose curve; as a rule, active = well fitted curve in the direction sought with a large enough effect; inconclusive = small, poorly fitted or top-dose-only effect, or another doubt; inactive = no such curve, though single readings can be large; an effect the other way counts as inactive or inconclusive.
# Assay: Cytometric Cell-Based qHTS for Inhibitors of the mTORC1 Signaling Pathway in MEF (Tsc2-/-, p53-/-) Cells (AID 2660);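 also: Tsc2 and p53 null MEFs carrying empty vector with compound for 24 h; percent of cells above a phospho-rpS6 to PI ratio cutoff in each well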
# Settings: mTORC1 pathway cytometry; series mostly up to 38.3 µM
# Summary of the method: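 Percent of cells positive for normalized phospho-S6 staining is reported, with the cutoff set from rapamycin (7.5 nM) versus DMSO wells. Tsc2-/-, p53-/- MEFs received compound for 24 hrs.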
row,Structure (SMILES),outcome
1,OC[C@H]1O[C@@H](n2cnc3c(NC4CCCC4)ncnc32)[C@H](O)[C@@H]1O,inactive
2,COc1ccccc1N1CCN(CCN(C(=O)c2ccc(I)cc2)c2ccccn2)CC1,inactive
3,COc1cc(SC)ccc1C(=O)N1CCC(Cc2ccccc2)CC1,inactive
4,CCN(CC)c1ncnc2c1ncn2[C@@H]1O[C@H](COP(=O)(O)OP(=O)(O)C(Br)(Br)P(=O)(O)O)[C@@H](O)[C@H]1O,inactive
5,Clc1ccc(N2CCN(Cc3cc4ccccn4n3)CC2)cc1,inactive
6,C[N+](C)(C)CCOP(=O)(O)OP(=O)([O-])OC[C@H]1O[C@@H](n2ccc(N)nc2=O)[C@H](O)[C@@H]1O,inactive
7,CN(C)CCCO[C@@H]1[C@H]2OC(C)(C)O[C@H]2O[C@@H]1[C@H](O)CO,inactive
8,C=C[C@H]1CN2CC[C@@H]1C[C@@H]2[C@@H](O)c1ccnc2ccc(OC)cc12,inactive
9,O=P(O)(O)C(Cl)(Cl)P(=O)(O)O,inactive
10,NCC1OC(O[C@H]2[C@H](O)[C@@H](OC3C(O)C(N)CC(N)C3OC3OC(CO)C(O)C(O)C3N)O[C@@H]2CO)C(N)C(O)C1O (stereo partly drawn),inactive
11,CO/S(=N\S(=O)(=O)c1ccc(Cl)cc1)c1ccc([N+](=O)[O-])cc1 (stereo not drawn),inactive
12,CSc1nc(N)c2ncn([C@@H]3O[C@H](COP(=O)(O)OP(=O)(O)OP(=O)(O)O)[C@@H](O)[C@H]3O)c2n1,inactive
13,Nc1ncnc2c1ncn2[C@@H]1O[C@H](COP(=O)(O)OP(=O)(O)OP(=O)(O)OP(=O)(O)OC[C@@H]2O[C@H](n3cnc4c(N)ncnc43)[C@@H](O)[C@H]2O)[C@@H](O)[C@H]1O,inactive
14,NC(=S)NCCC[C@H](N)C(=O)O,inactive
15,Cc1nc2sccn2c(=O)c1CCN1CCC(=C(c2ccccc2)c2ccc(F)cc2)CC1,inactive
16,Nc1nc(Nc2ccccc2)nc2c1ncn2[C@@H]1O[C@H](CO)[C@@H](O)[C@H]1O,inactive

# Assay: High Content Imaging Cell-Based qHTS for Inhibitors of the mTORC1 Signaling Pathway in MEF (Tsc2-/-, p53-/-) Cells (AID 2666);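 also: percent of cells scored positive for phospho-rpS6 Ser235/236 immunostaining by imaging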; also: potency is read from the fitted curve at half-maximal effect
# Settings: series mostly up to 38.3 µM
# Summary of the method: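 Cells were plated, dosed with compound after 24 hrs, and incubated another 24 hrs at 37 degree Celsius. Fixed cells were immunostained for phospho-rpS6 Ser235/236 and counterstained, and the normalized signal was scored as % active cells against rapamycin and DMSO controls.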
row,Structure (SMILES),Potency
1,OC[C@H]1O[C@@H](n2cnc3c(NC4CCCC4)ncnc32)[C@H](O)[C@@H]1O,inactive
2,COc1ccccc1N1CCN(CCN(C(=O)c2ccc(I)cc2)c2ccccn2)CC1,inactive
3,COc1cc(SC)ccc1C(=O)N1CCC(Cc2ccccc2)CC1,inactive
4,CO/N=C(\C(=O)N[C@@H]1C(=O)N2C(C(=O)O)=C(COC(C)=O)CS[C@H]12)c1csc(N)n1,inactive
5,N=c1ccn2c(n1)O[C@H]1[C@H](O)[C@@H](CO)O[C@H]12,inactive
6,CCCC1(C)C(C#N)(C#N)C1(C#N)C#N,inactive
7,CCNC(=O)[C@H]1O[C@@H](n2cnc3c(N)nc(NCCc4ccc(CCC(=O)O)cc4)nc32)[C@H](O)[C@@H]1O,inactive
8,CCN(CC)c1ncnc2c1ncn2[C@@H]1O[C@H](COP(=O)(O)OP(=O)(O)C(Br)(Br)P(=O)(O)O)[C@@H](O)[C@H]1O,inactive
9,CNc1ncnc2c1ncn2[C@@H]1O[C@H](CO)[C@@H](O)[C@H]1O,inactive
10,OC[C@H]1O[C@@H](n2cnc3c(Nc4ccccc4)ncnc32)[C@H](O)[C@@H]1O,inactive
11,Clc1ccc(N2CCN(Cc3cc4ccccn4n3)CC2)cc1,inactive
12,Cn1ncc(S(=O)(=O)Cc2ccccc2)c(Br)c1=O,inactive
13,N#C/C(=C\c1ccc(-c2cc(Cl)ccc2Cl)o1)C(=O)Nc1cccc2ncccc12,inactive
14,NC(=S)c1ccc[n+]([C@@H]2O[C@@H](COP(=O)([O-])OP(=O)(O)OC[C@H]3O[C@@H](n4cnc5c(N)ncnc54)[C@H](OP(=O)(O)O)[C@@H]3O)C(O)C2O)c1 (stereo partly drawn),inactive
15,Nc1ncnc2c1c(I)cn2[C@@H]1C[C@H](N)[C@@H](O)[C@H]1O,inactive
16,C[N+](C)(C)CCOP(=O)(O)OP(=O)([O-])OC[C@H]1O[C@@H](n2ccc(N)nc2=O)[C@H](O)[C@@H]1O,inactive
17,CNC(=O)[C@H]1O[C@@H](n2cnc3c(NCc4ccc(N)cc4)ncnc32)[C@H](O)[C@@H]1O,inactive
18,O=[N+]([O-])c1ccc2c(c1)S(=O)(=O)C=C2,inactive
19,CC(C)CC(NP(=O)(O)O[C@@H]1O[C@@H](C)[C@H](O)[C@@H](O)[C@H]1O)C(=O)NC(Cc1c[nH]c2ccccc12)C(=O)O (stereo partly drawn),inactive

row,Structure (SMILES),Potency
1,CN(C)CCCO[C@@H]1[C@H]2OC(C)(C)O[C@H]2O[C@@H]1[C@H](O)CO,inactive
2,C=C[C@H]1CN2CC[C@@H]1C[C@@H]2[C@@H](O)c1ccnc2ccc(OC)cc12,inactive
3,CC(C)ON([C@@H](C(=O)NO)C(C)C)S(=O)(=O)c1ccc(-c2ccccc2)cc1,inactive
4,O=P(O)(O)C(Cl)(Cl)P(=O)(O)O,inactive
5,NCC1OC(O[C@H]2[C@H](O)[C@@H](OC3C(O)C(N)CC(N)C3OC3OC(CO)C(O)C(O)C3N)O[C@@H]2CO)C(N)C(O)C1O (stereo partly drawn),inactive
6,CSc1ccccc1N1CCN(CCCCCC(=O)NC2CCCc3ccccc32)CC1 (stereo not drawn),inactive
7,C=CC(=O)c1ccc(CCCCCC)cc1,inactive
8,CO/S(=N\S(=O)(=O)c1ccc(Cl)cc1)c1ccc([N+](=O)[O-])cc1 (stereo not drawn),inactive
9,CSc1nc(N)c2ncn([C@@H]3O[C@H](COP(=O)(O)OP(=O)(O)OP(=O)(O)O)[C@@H](O)[C@H]3O)c2n1,inactive
10,Nc1ncnc2c1ncn2[C@@H]1O[C@H](COP(=O)(O)OP(=O)(O)OP(=O)(O)OP(=O)(O)OC[C@@H]2O[C@H](n3cnc4c(N)ncnc43)[C@@H](O)[C@H]2O)[C@@H](O)[C@H]1O,inactive
11,N.N.N.N.N.N.N.N.N.N.N.N.N.N.O.O.[Ru+4].[Ru+5].[Ru+5],inactive
12,NC(=S)NCCC[C@H](N)C(=O)O,inactive
13,Cc1nc2sccn2c(=O)c1CCN1CCC(=C(c2ccccc2)c2ccc(F)cc2)CC1,inactive
14,NS(=O)(=O)C#Cc1ccccc1,inactive
15,CC(C)NC[C@@H](O)c1ccc(O)c(O)c1,inactive
16,CCOC(=O)N1CCN(/[N+]([O-])=N/Oc2ccc([N+](=O)[O-])cc2[N+](=O)[O-])CC1,13.1 µM (active)
17,Nc1nc(Nc2ccccc2)nc2c1ncn2[C@@H]1O[C@H](CO)[C@@H](O)[C@H]1O,inactive
18,O=C1NC(=O)/C(=C/c2ccc3nccnc3c2)S1,inactive
